From PubChem BioAssay AID1159580 (chemical genetic matrix, 2015)
Hit rate of the full screen: of about 5,500 compounds, about 2,000 (36%) were called active. Another 18% or so got no clear call; they are omitted. No stated cut-off is given here; in the data, active means normalized growth mostly below about 0.91 (no sharp cut-off); inconclusive means no clear call, values can overlap the other calls; inactive means mostly above about 0.92. This is one part of the list.

Experiment: chemical genetic growth profiling, strain panel (AID 1159580);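 further: tested at 20 µM; growth read once vehicle control cultures reached saturation at 30 °C; 1 = growth at the plate median or of vehicle wells; lower values mean less growth of the strain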
Conditions: growth OD

Measured: normalized growth

CCOC(=O)[C@H](CCc1ccccc1)N[C@H]1CCc2ccccc2N(CC(=O)O)C1=O
inactive: S. cerevisiae deletion strains, locus YJR075W, strain HOC1, hits give low values 0.994 | S. cerevisiae deletion strains, locus YKL009W, strain mrt4, hits give low values 1 | S. cerevisiae deletion strains, locus YKL068W, hits give low values 0.973 | S. cerevisiae deletion strains, locus YKL085W, strain MDH1 (second series), hits give low values 0.967 | S. cerevisiae deletion strains, locus YKL085W, strain MDH1, hits give low values 0.967 | S. cerevisiae deletion strains, locus YKL160W, strain elf1, hits give low values 0.993 | S. cerevisiae deletion strains, locus YKL190W, strain CNB1, hits give low values 0.989 | S. cerevisiae deletion strains, locus YKR001C, strain vps1, hits give low values 0.983 | S. cerevisiae deletion strains, locus YKR026C, strain gcn3, hits give low values 0.979 | S. cerevisiae deletion strains, locus YKR091W, strain srl3, hits give low values 0.989 | S. cerevisiae deletion strains, locus YLL001W, strain dnm1, hits give low values 0.983 | S. cerevisiae deletion strains, locus YLL026W, hits give low values 0.989 | S. cerevisiae deletion strains, locus YLL041C, strain sdh2, hits give low values 0.986 | S. cerevisiae deletion strains, locus YLR027C, strain aat2, hits give low values 0.982 | S. cerevisiae deletion strains, locus YLR039C, strain RIC1, hits give low values 1.02 | S. cerevisiae deletion strains, locus YLR058C, strain SHM2, hits give low values 0.999 | S. cerevisiae deletion strains, locus YLR102C, strain apc9, hits give low values 0.972 | S. cerevisiae deletion strains, locus YLR113W, strain HOG1, hits give low values 1.01 | S. cerevisiae deletion strains, locus YLR221C, strain rsa3, hits give low values 0.983 | S. cerevisiae deletion strains, locus YLR258W, strain gsy2, hits give low values 0.983 | S. cerevisiae deletion strains, locus YLR262C, strain YPT6 (second series), hits give low values 0.97 | S. cerevisiae deletion strains, locus YLR262C, strain YPT6, hits give low values 0.955 | S. cerevisiae deletion strains, locus YLR268W, strain sec22, hits give low values 0.98 | S. cerevisiae deletion strains, locus YLR320W, strain mms22, hits give low values 0.966 | S. cerevisiae deletion strains, locus YLR330W, strain CHS5, hits give low values 0.986 | S. cerevisiae deletion strains, locus YLR342W, strain FKS1 (second series), hits give low values 1.05 | S. cerevisiae deletion strains, locus YLR342W, strain FKS1, hits give low values 0.956 | S. cerevisiae deletion strains, locus YLR357W, strain rsc2, hits give low values 0.912 | S. cerevisiae deletion strains, locus YLR370C, strain arc18, hits give low values 0.988 | S. cerevisiae deletion strains, locus YLR371W, strain rom2, hits give low values 0.969 | S. cerevisiae deletion strains, locus YLR384C, strain iki3, hits give low values 0.986 | S. cerevisiae deletion strains, locus YLR418C, strain cdc73, hits give low values 0.953 | S. cerevisiae deletion strains, locus YML016C, strain PPZ1, hits give low values 0.98 | S. cerevisiae deletion strains, locus YML032C, strain rad52, hits give low values 0.984 | S. cerevisiae deletion strains, locus YML120C, strain ndi1, hits give low values 0.975 | S. cerevisiae deletion strains, locus YML124C, strain tub3, hits give low values 0.971 | S. cerevisiae deletion strains, locus YMR058W, strain fet3, hits give low values 0.988 | S. cerevisiae deletion strains, locus YMR078C, strain ctf18, hits give low values 0.978 | S. cerevisiae deletion strains, locus YMR125W, strain sto1, hits give low values 0.996 | S. cerevisiae deletion strains, locus YMR129W, hits give low values 0.991 | S. cerevisiae deletion strains, locus YMR205C, strain PFK2, hits give low values 0.974 | S. cerevisiae deletion strains, locus YMR223W, strain ubp8, hits give low values 0.993 | S. cerevisiae deletion strains, locus YMR231W, strain pep5, hits give low values 0.986 | S. cerevisiae deletion strains, locus YMR263W, strain SAP30, hits give low values 0.993 | S. cerevisiae deletion strains, locus YMR307W, strain GAS1, hits give low values 0.939 | S. cerevisiae deletion strains, locus YNL067W, strain RPL9B, hits give low values 0.996 | S. cerevisiae deletion strains, locus YNL071W, strain lat1, hits give low values 0.989 | S. cerevisiae deletion strains, locus YNL128W, strain TEP1, hits give low values 0.984 | S. cerevisiae deletion strains, locus YNL153C, strain GIM3, hits give low values 0.988 | S. cerevisiae deletion strains, locus YNL183C, strain NPR1, hits give low values 0.959 | S. cerevisiae deletion strains, locus YNL209W, strain ssb2, hits give low values 0.98 | S. cerevisiae deletion strains, locus YNL233W, strain BNI4, hits give low values 0.99 | S. cerevisiae deletion strains, locus YNL248C, strain rpa49, hits give low values 0.98 | S. cerevisiae deletion strains, locus YNL250W, strain rad50, hits give low values 0.963 | S. cerevisiae deletion strains, locus YNL271C, strain bni1, hits give low values 0.959 | S. cerevisiae deletion strains, locus YNL298W, strain CLA4, hits give low values 0.968 | S. cerevisiae deletion strains, locus YNL307C, strain MCK1, hits give low values 0.986 | S. cerevisiae deletion strains, locus YNL322C, strain KRE1 (second series), hits give low values 0.967 | S. cerevisiae deletion strains, locus YNL322C, strain KRE1, hits give low values 0.98 | S. cerevisiae deletion strains, locus YNR049C, strain mso1, hits give low values 0.994 | S. cerevisiae deletion strains, locus YNR052C, strain pop2, hits give low values 0.977 | S. cerevisiae deletion strains, locus YOL006C, strain TOP1, hits give low values 1.08 | S. cerevisiae deletion strains, locus YOL012C, strain htz1 1.02 | S. cerevisiae deletion strains, locus YOL147C, strain pex11, hits give low values 0.975 | S. cerevisiae deletion strains, locus YOR001W, strain rrp6, hits give low values 0.989 | S. cerevisiae deletion strains, locus YOR061W, strain CKA2, hits give low values 0.983 | S. cerevisiae deletion strains, locus YOR069W, strain VPS5, hits give low values 0.99 | S. cerevisiae deletion strains, locus YOR070C, strain gyp1, hits give low values 0.982 | S. cerevisiae deletion strains, locus YOR080W, strain dia2, hits give low values 0.973 | S. cerevisiae deletion strains, locus YOR083W, strain WHI5, hits give low values 0.982 | S. cerevisiae deletion strains, locus YOR106W, strain vam3, hits give low values 0.984 | S. cerevisiae deletion strains, locus YOR136W, strain idh2, hits give low values 0.974 | S. cerevisiae deletion strains, locus YOR144C, strain elg1, hits give low values 0.965 | S. cerevisiae deletion strains, locus YOR184W, strain ser1, hits give low values 0.981 | S. cerevisiae deletion strains, locus YOR231W, strain MKK1, hits give low values 0.976 | S. cerevisiae deletion strains, locus YOR265W, strain rbl2, hits give low values 0.987 | S. cerevisiae deletion strains, locus YOR270C, strain vph1, hits give low values 1.04 | S. cerevisiae deletion strains, locus YOR290C, strain snf2, hits give low values 0.993 | S. cerevisiae deletion strains, locus YOR316C, strain cot1, hits give low values 0.959 | S. cerevisiae deletion strains, locus YPL051W, strain arl3, hits give low values 0.978 | S. cerevisiae deletion strains, locus YPL055C, strain LGE1, hits give low values 1.02 | S. cerevisiae deletion strains, locus YPL078C, strain atp4, hits give low values 0.984 | S. cerevisiae deletion strains, locus YPL106C, strain sse1, hits give low values 0.963 | S. cerevisiae deletion strains, locus YPL240C, strain hsp82, hits give low values 0.979 | S. cerevisiae deletion strains, locus YPL241C, strain CIN2, hits give low values 0.983 | S. cerevisiae deletion strains, locus YPL256C, strain CLN2, hits give low values 0.965 | S. cerevisiae deletion strains, locus YPR119W, strain clb2, hits give low values 0.971 | S. cerevisiae deletion strains, locus YPR141C, strain kar3, hits give low values 0.948 | S. cerevisiae deletion strains, locus YPR163C, strain tif3, hits give low values 0.968 | S. cerevisiae deletion strains, locus YPR167C, strain met16, hits give low values 0.978 | S. cerevisiae deletion strains, strain wtn01, hits give low values 0.973 | S. cerevisiae strains, strain wild type, hits give low values 0.98
